Bioassay records as filed in PubChem.
This excerpt belongs to a sample that is enriched for hits.
Dicer processing – inhibitors of Dicer pre-microRNA processing, primary screen, biochemical, cat-ELCCA, chemiluminescence | hit rate 6% among 47,000 | Endoribonuclease Dicer (Homo sapiens), Q9UPY3 | cat-ELCCA pre-miR-21 Dicer processing; active compounds read high | z-score at 25 µM; in the data active = z-score above about 3, passing the limit was not always enough;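 also: plate controls were vehicle for no effect and no enzyme for full effect; higher signal means more uncleaved substrate so more Dicer inhibition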
Target sequence (Q9UPY3 whole entry, looked up): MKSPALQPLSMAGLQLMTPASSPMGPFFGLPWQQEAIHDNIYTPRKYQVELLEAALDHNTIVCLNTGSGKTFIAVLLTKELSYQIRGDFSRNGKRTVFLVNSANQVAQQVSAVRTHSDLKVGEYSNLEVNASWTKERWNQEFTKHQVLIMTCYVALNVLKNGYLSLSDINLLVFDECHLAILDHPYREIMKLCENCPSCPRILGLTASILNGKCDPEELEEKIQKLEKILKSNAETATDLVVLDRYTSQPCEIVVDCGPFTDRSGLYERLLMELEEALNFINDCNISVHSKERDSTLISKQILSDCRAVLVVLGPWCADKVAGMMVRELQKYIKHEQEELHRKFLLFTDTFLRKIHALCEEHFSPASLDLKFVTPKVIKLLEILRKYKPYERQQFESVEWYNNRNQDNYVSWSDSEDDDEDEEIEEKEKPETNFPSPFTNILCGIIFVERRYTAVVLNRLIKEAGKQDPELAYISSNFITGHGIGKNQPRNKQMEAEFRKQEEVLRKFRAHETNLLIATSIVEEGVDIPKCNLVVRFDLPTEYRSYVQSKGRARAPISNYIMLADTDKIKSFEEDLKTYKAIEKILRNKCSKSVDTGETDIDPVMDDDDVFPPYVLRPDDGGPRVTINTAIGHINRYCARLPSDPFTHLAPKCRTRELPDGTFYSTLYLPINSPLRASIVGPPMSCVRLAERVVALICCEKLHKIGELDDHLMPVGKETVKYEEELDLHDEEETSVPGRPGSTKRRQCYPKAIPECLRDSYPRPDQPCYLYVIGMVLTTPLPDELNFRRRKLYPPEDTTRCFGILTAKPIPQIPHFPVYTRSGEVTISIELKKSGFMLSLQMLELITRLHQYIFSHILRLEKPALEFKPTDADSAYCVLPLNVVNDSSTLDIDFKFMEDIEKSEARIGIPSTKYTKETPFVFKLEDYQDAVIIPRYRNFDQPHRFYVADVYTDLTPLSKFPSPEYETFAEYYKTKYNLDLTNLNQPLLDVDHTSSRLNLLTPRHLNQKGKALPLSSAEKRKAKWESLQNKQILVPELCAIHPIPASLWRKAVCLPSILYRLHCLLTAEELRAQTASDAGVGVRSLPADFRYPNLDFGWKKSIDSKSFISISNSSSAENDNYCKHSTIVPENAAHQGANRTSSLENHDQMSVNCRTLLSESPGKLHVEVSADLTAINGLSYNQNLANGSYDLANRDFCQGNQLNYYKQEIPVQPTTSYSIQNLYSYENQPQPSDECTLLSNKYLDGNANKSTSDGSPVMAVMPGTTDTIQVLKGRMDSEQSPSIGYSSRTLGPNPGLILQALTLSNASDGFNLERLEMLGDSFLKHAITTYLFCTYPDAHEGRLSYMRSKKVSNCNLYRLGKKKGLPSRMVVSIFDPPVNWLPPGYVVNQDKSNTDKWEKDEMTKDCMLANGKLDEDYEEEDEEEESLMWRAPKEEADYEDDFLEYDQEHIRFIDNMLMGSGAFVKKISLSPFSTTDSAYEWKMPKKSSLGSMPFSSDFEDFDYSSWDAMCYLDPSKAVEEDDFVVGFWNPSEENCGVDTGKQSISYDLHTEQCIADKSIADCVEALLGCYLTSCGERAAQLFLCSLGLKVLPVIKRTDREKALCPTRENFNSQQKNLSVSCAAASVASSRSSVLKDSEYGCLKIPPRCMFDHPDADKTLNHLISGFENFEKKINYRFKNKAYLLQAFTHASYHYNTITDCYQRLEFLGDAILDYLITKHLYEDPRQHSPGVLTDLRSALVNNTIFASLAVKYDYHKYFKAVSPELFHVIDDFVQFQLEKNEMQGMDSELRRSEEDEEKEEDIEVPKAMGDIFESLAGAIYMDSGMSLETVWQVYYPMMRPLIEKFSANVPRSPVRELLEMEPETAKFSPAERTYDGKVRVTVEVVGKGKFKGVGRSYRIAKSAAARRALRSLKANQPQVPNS
Active calls of the source: *.

SMILES	Dicer processing
C=C(C)CSc1nc2sc3c(c2c(=O)[nH]1)CCCC3	0.28
O=c1[nH]c2ccc([N+](=O)[O-])cc2nc1/C=C(\O)c1ccccc1	24*
CC(C)(C)c1ccc(S(=O)(=O)N(C(=O)c2ccncc2)c2ccc3oc(=O)sc3c2)cc1	6.7*
O=C(NCc1ccc2c(c1)OCCCO2)c1cnc2ccccc2n1	-0.31
COc1ccc(O)c(C2=NN3C(C2)c2cccc(OC)c2OC3c2ccncc2)c1 (stereo not drawn)	6.2*
C=CCc1cccc(CNc2nc3ccccc3n2CC)c1O	6.9*
COc1ccccc1OCCSc1nc2ncnc(N)c2[nH]1	-0.36
CC(C)c1nn(-c2cccc(C(F)(F)F)n2)c(=O)o1	0.59
C#CCOc1ccc(C2C3=C(CCCC3=O)N(C)C3=C2C(=O)CCC3)cc1	1.1
O=C(NNC(=S)Nc1ccccc1C(F)(F)F)c1ccc(-c2ccc(Cl)cc2)s1	4.3*
O=C(Nc1ccc(OCc2ccccc2)cc1)Nc1ccc(N2CCCCC2)cc1	2.3
Cc1nn(-c2ccccc2)nc1C(=O)NNC(=O)c1ccccc1N	0.74
CC(C)NC(=O)Cn1nc(C(F)(F)F)c2c1CCCC2	1
CS(=O)(=O)N1CCN(CC(O)Cn2c3ccccc3c3ccccc32)CC1 (stereo not drawn)	1.4
COc1cccc(C2C(C(=O)OC(C)C)=C(C)N=C3SCCC(=O)N32)c1 (stereo not drawn)	-1.4
CN(C)c1ncnc2c1[nH]c1ccccc12	3.5*
Cn1c(=O)c2c(nc(SCc3ccc(F)cc3)n2C)n(C)c1=O	0.77
CN(Cc1ccccc1)S(=O)(=O)c1c(Cl)cc(C(F)(F)F)cc1Cl	-1.7
CC(C)(C)Sc1ccc(C(=O)O)s1	-0.07
NC(CCCP(=O)(O)O)C(=O)O (stereo not drawn)	3.2*
Cc1sc2c(c1C)C(=O)/C(=C\Nc1ccccc1Cl)S(=O)(=O)N2C	4.8*
CC(C)c1ccc(C2C(C(=O)c3cccs3)=C(O)C(=O)N2CCCN2CCOCC2)cc1 (stereo not drawn)	1.3
N=C(N)SCc1cccc(CSC(=N)N)c1F	-3.4
COC(=O)Cc1cc(=O)n(-c2nc3ccccc3[nH]2)[nH]1	4.6*
O=S(=O)(c1ccc(Cl)cc1)N1CCCC1c1cccs1 (stereo not drawn)	-0.86
SMILES	Dicer processing
CN(C)CCN1C(=O)C(=O)/C(=C(\O)c2ccc(F)cc2)C12C(=O)N(C)c1ccccc12 (stereo not drawn)	2.7
O=C(O)c1cc(Cl)ccc1I	-1.5
COc1ccc(OC)c(Sc2ccc(Cl)cc2[N+](=O)[O-])c1	0.07
N#Cc1ccc(C#CCOC(=O)Nc2ccccc2)cc1	-8
CSCC[C@H](NC(=O)OC(C)(C)C)C(=O)OCc1ccc(CC(=O)O)cc1	3*
CC(C)(C)C(=O)Nc1cccc(-c2nnco2)c1	-0.52
COc1ccc(COC(=O)C2=C(C)NC3=C(C(=O)CCC3)C2c2ccc3c(c2)OCO3)cc1 (stereo not drawn)	0.95
O=S(=O)(Nc1ccccc1)c1ccc(-c2ccc(S(=O)(=O)Nc3ccccc3)cc2)cc1	-0.35
CN(C)CCN1C(=O)C(=O)c2ccccc21	-1.5
COC(=O)c1sc(-c2ccccc2)cc1N	2.3
CCOC(=O)/C(=C\Nc1ccc(F)cc1)[N+](=O)[O-]	0.61
Cn1c(=O)c2[nH]c(NCc3ccccc3Cl)nc2n(C)c1=O	-0.56
COc1ccc(C2C3CCc4ccccc4C3=NN2C(=O)Nc2ccc(Cl)c(Cl)c2)cc1 (stereo not drawn)	-2.6
O=C(O)CCCCCNS(=O)(=O)c1ccc(F)cc1	2
Cc1cc(C)n2nc(SCC(=O)Nc3ccc(C(C)C)cc3)nc2n1	-0.19
COc1ccc(-c2nc(SCc3ccccc3)n[nH]2)cc1	-2.3
COc1ccc2c(c1)CCCN2C(=O)c1sc2ccccc2c1Cl	-1.1
Clc1ccc(-c2cncn2N2CCCCC2)cc1	-0.18
COC(=O)c1cn(C(=O)c2cnn3c(C(F)F)cc(-c4ccc(OC)cc4)nc23)c2ccccc12	1.2
Cc1cc(NC(=O)N(CCC#N)Cc2ccccc2)c(C(F)(F)F)o1	-2.8
Nc1c(-c2ccc(Cl)cc2)cnc2c(-c3ccccc3)cnn12	3.1*
O=c1[nH]nc(-c2cc(Cl)cc(Cl)c2)c2ccccc12	0.38
Cc1noc(C)c1C(=O)N(C(C)C)C(C)C	9.2
O=S(=O)(Nc1ccc2c(c1)OCCO2)c1cc(S(=O)(=O)c2ccccc2)cs1	2.4
CC1CCc2c(sc3[nH]c(=S)n(-c4ccccc4)c(=O)c23)C1 (stereo not drawn)	-0.48
SMILES	Dicer processing
COC(=O)c1cnc(Sc2ccccc2NC(=O)c2ccc(Cl)cc2)c([N+](=O)[O-])c1	-1.6
N#CCCN(C(=O)c1ccccc1Cl)C1CCCCC1	-0.52
CCCCCCn1cnc2c1c(=O)[nH]c(=O)n2C	2.2
Brc1cn[nH]c1/C=N/Nc1nc(-c2ccccc2)cs1	3.2*
O=C(NCC1COc2ccccc2O1)c1cc(Cl)sc1Cl (stereo not drawn)	0.6
C=CCOC(=O)c1sc(N2C(=O)c3oc4ccc(C)cc4c(=O)c3C2c2ccc(F)cc2)nc1C (stereo not drawn)	-0.01
C=CCn1c(C(C)Oc2ccccc2-c2ccccc2)n[nH]c1=S (stereo not drawn)	0.1
C=CCn1c(NCc2cc(Cl)ccc2O)nc2ccccc21	3.9*
CCOC(=O)/C(C#N)=C/NN(C)c1ccccc1[N+](=O)[O-]	-0.25
CCOc1cc(C)c(S(=O)(=O)n2cc(C)nc2CC)cc1C	-1.8
COc1cccc2c1OC(c1ccncc1)N1N=C(c3cc(C)ccc3O)CC21 (stereo not drawn)	2.5
Cc1cc2c(=O)[nH]nc(N)c2c(Sc2ccc(Cl)cc2)n1	-1.5
NN1CC(=O)N(c2cccc(C(F)(F)F)c2)CC1=O	1.2
COC(=O)c1ccc(Cl)cc1N(CCCC#N)S(=O)(=O)c1cccc(C(F)(F)F)c1	-0.42
CCOC(=O)c1sc(NC(=O)c2ccco2)nc1C	-1.4
O=c1c(Cc2ccccc2)c(O)c2cccc3c2n1CCC3	-1
CC1(C)Cc2c(c(N3CCOCC3)nc3sc(C(=O)c4ccccc4)c(N)c23)CO1	3.2*
Cc1cc(NC(=O)CCSc2nc(-c3ccco3)cc(C(F)(F)F)n2)n(-c2ccccc2)n1	1.2
CCN1C(=O)C2(/C(=C(/O)c3ccccc3)C(=O)C(=O)N2CCN2CCOCC2)c2ccccc21 (stereo not drawn)	1
CCOc1c(N2CC(C)OC(C)C2)c(=O)c1=O (stereo not drawn)	6*
O=C1c2oc3ccccc3c(=O)c2C(c2ccc(O)cc2)N1Cc1ccccc1Cl (stereo not drawn)	1
CCC1(CC)Cc2ccccc2C2=C(C(=O)N3CCOCC3)C(=O)C(=O)N21	4*
CC1=CC(C)(C)Nc2ccc(OC(=O)c3ccc(Br)cc3)cc21	-1.7
O=C1NC(c2ccc(O)cc2)Nc2sc3c(c21)CCN(Cc1ccccc1)C3 (stereo not drawn)	-0.48
CSc1nc(-c2ccccc2)nc(Sc2ccccn2)c1C#N	-0.77
O=C(NCc1ccccc1)c1nn2c(c1Br)NC(c1ccccc1)CC2C(F)(F)F (stereo not drawn)	5.2*
COc1ccc(NC(=O)OC(C)C)cc1	3.5*
Cc1ccc(/C(O)=C2/C(=O)C(=O)N(CC(C)O)C2c2cccc(O)c2)cc1 (stereo not drawn)	6.1
